Source: the supplement of paper PMC7156485
± gives the standard deviation of the averaged measurements.

Assays:
Settings in all cases: concentration: 10 µM; 24 h
HCC1569 [1] = test: cell number relative to DMSO (% of DMSO); higher = more cells (less growth inhibition / toxicity)
Procedure, shortened: (§1)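 Compounds were applied at 10 µM for 24 h at 37 °C, in triplicate, to HCC1569 and TDF cells. The cells were then fixed and stained for H1.0, and nuclei were counterstained with DAPI. Nuclear H1.0 intensity or cell number is reported relative to the plate control as a percent, taking the median of replicates. Smoothing for positional effects was applied to HCC1569 values only.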

TDF [2] = test: as above
Procedure, shortened: as §1

TDF [3] = test: H1.0 immunofluorescence intensity relative to DMSO (% of DMSO); higher = stronger H1.0 induction, active = 120 or more
Procedure, shortened: as §1

HCC1569 [4] = test: H1.0 immunofluorescence intensity relative to DMSO (% of DMSO); higher = stronger H1.0 induction, active = 140 or more
Procedure, shortened: as §1
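Throughout, for H1.0 immunofluorescence intensity relative to DMSO: TDF is a line of transformed human dermal fibroblasts of mesenchymal origin.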
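Throughout, for cell number relative to DMSO: TDF denotes transformed human dermal fibroblasts of mesenchymal origin.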

SMILES	cell number (HCC1569 [1])	cell number (TDF [2])	H1.0 immunofluorescence intensity (TDF [3])	H1.0 immunofluorescence intensity (HCC1569 [4])
Cl.Cl.NCCNc1ncc(C(N)=O)c(Nc2cccc(C(F)(F)F)c2)n1.O.O [Syk Inhibitor II]	82.1	84.7	88.2 (inactive)	148 (active)
C[C@H](C#Cc1ccc(Cc2ccc(F)cc2)s1)N(O)C(N)=O	98	92	100 (inactive)	99.7 (inactive)
C=CC[C@H](N)C(=O)O [L-allylglycine]	101	99.3	95.9 (inactive)	92.4 (inactive)
Cn1cc(-c2ccc3nnc(C(F)(F)c4ccc5ncccc5c4)n3n2)cn1	102	96	96.1 (inactive)	101 (inactive)
Br.Br.N=C(N)SCCc1cccc(CCSC(=N)N)c1 [1,3-PBIT dihydrobromide]	117	113	97.4 (inactive)	98.4 (inactive)
CCOC(=O)C1=CC(OC(CC)CC)C(NC(C)=O)C(N)C1 (stereo unspecified) [Oseltamivir]	104	100	94 (inactive)	99.4 (inactive)
COc1cc2c[n+](C)c3c4cc5c(cc4ccc3c2cc1OC)OCO5.[Cl-]	85.3	34.7	138 (active)	106 (inactive)
C=CC(N)CCC(=O)O (racemic)	92.9	99	97.3 (inactive)	107 (inactive)
O=C1CN2Cc3c(ccc(Cl)c3Cl)NC2=N1 [Anagrelide]	103	110	92.9 (inactive)	98.7 (inactive)
Cc1nccn1CC1CCc2c(c3ccccc3n2C)C1=O (stereo unspecified) [Ondansetron]	103	104	95.4 (inactive)	118 (inactive)
CC(C)(C)NCC(O)c1ccc(O)c(CO)c1.CC(C)(C)NCC(O)c1ccc(O)c(CO)c1.O=S(=O)(O)O (stereo unspecified) [Salbutamol hemisulfate]	99.9	103	84.9 (inactive)	106 (inactive)
CCCCCC=CCC=CCC(O)C=CC=CCCCC(=O)O (stereo unspecified)	102	90.4	96.8 (inactive)	101 (inactive)
CCCCCC(O)C=CC=CCC=CC=CC(O)CCCC(=O)O (stereo unspecified)	115	98.1	101 (inactive)	86.5 (inactive)
CN(C)CCn1cc(S(=O)(=O)c2cccc(F)c2)c2cccnc21	99.5	74.4	127 (active)	111 (inactive)
CC(C=CC=C(C)C=CC1=C(C)C(=O)CCC1(C)C)=CC=CC=C(C)C=CC=C(C)C=CC1=C(C)C(=O)CCC1(C)C [Canthaxanthin]	102 ± 4.6	104 ± 3.5	90 (inactive)	106 (inactive)
c1cc(-c2cnn3cc(-c4ccc(OCCN5CCCCC5)cc4)cnc23)ccn1 [AMPK Inhibitor,                  Compound C]	102	102	85.8 (inactive)	106 (inactive)
O=NN(CCCl)C(=O)NC1CCCCC1 [Lomustine]	104	85	102 (inactive)	99.7 (inactive)
CCCCCCCC(=O)OCC(CO)OC(=O)CCCCCCC (stereo unspecified) [1,2-Dioctanoyl-SN-glycerol]	98.8	101	92.3 (inactive)	98.6 (inactive)
CS(=O)(=O)Nc1ccc([N+](=O)[O-])cc1Oc1ccccc1 [Nimesulide]	104 ± 4.5	107 ± 2.2	94.4 (inactive)	96.5 (inactive)
CC(=O)OCC(=O)[C@@]1(O)CC[C@H]2[C@@H]3CCC4=CC(=O)C=C[C@]4(C)[C@H]3[C@@H](O)C[C@@]21C	99.3	103	93.1 (inactive)	101 (inactive)
COc1cc2nccc(Oc3ccc(NC(=O)Nc4cc(C)on4)c(Cl)c3)c2cc1OC.O [VEGFR Tyrosine Kinase Inhibitor IV]	82.4	90.7	94 (inactive)	121 (inactive)
CC[C@@]1(O)C(=O)OCc2c1cc1n(c2=O)Cc2cc3c(CN(C)C)c(O)ccc3nc2-1	61.3	26.3	129 (active)	142 (active)
Cl.O=C1NCC2(CCN(CCc3ccccc3)CC2)O1 [Fenspiride hydrochloride]	98.2	105	93.2 (inactive)	91 (inactive)
CN(Cc1cc(Br)cc(Br)c1N)C1CCCCC1 [Bromhexine]	98.8	110	88.6 (inactive)	123 (inactive)
